We go through 51 compounds from PubChem BioAssay AID434970 (Sanford-Burnham Center for Chemical Genomics, 2010).

The campaign covered roughly 11,000 compounds. About 310 (2.8%) were called active. No stated cut-off is given here; in the data, active means activity change below about -85%; inactive means the rest. Only a selection was taken, and actives are over-represented in it overall.

The assay deals with intestinal alkaline phosphatase [Mus musculus]. As to the kind of experiment: mouse intestinal phosphatase enzyme activation – biochemical, luminescence, single concentration, confirmation (AID 434970). The note with it: purified mouse IAP, CDP-Star luminescence, 30 min, at 10 µM; activation factor: measured here: IAP activation factor, stronger effect = higher value; activity change, negative = activation: stronger effect = lower value.
Regarding `C[C@H](CO)N1C[C@H](C)[C@H](CN(C)S(=O)(=O)c2ccccc2)Oc2ccc(NC(=O)NC3CCCCC3)cc2CC1=O`, the activation factor was determined as 1.71 and the activity change, negative = activation was -71.4% (inactive).

With `N/C(COc1cccc(Cl)c1)=N\NS(=O)(=O)c1ccccc1`, the activation factor was 0.875 and the activity change, negative = activation was 12.6% (inactive).

Take `CC(C)COc1ccc(CNC(=S)NCc2ccccc2)cc1`: the activation factor was determined as 1.12 and the activity change, negative = activation was -11.7% (inactive).

For `CC(=O)c1cccc(NC(=O)NC(C)C2CCCO2)c1` (configuration not stated), the activation factor came out at 1.12 and the activity change, negative = activation is -12.2% (inactive).

Consider `O=C(Nc1cccc(-c2cccc(Cl)c2)c1)C1CCN(Cc2ccc(CO)o2)CC1`, for which the activation factor was found to be 2.61 and the activity change, negative = activation was -161% (active).

For the compound `CC[C@]12c3[nH]c4ccc(OC)cc4c3CCN1C(=O)C(CC(=O)NCc1cccc(C(F)(F)F)c1)C[C@@H]2C(=O)N1CCN(C(=O)c2ccco2)CC1` (some centres not stated), the activation factor amounted to 0.989 and the activity change, negative = activation was 1.05% (inactive).

Consider `FC(F)Sc1ccc(NC(=S)NC2CCCCC2)cc1`, for which the activation factor was 1.25 and the activity change, negative = activation is -24.7% (inactive).

On to `COc1ccc(OC)c(NC2=NC3(CCCCC3)N=C(N)N2)c1`, for which the activation factor stood at 1.17 and the activity change, negative = activation is -16.5% (inactive).

As for `O=C(NCc1cccc2ccccc12)Nc1ccccc1`, the activation factor stood at 1.74 and the activity change, negative = activation is -74.1% (inactive).

Regarding `CCOc1ccc(NC(=O)CN(C)CC(=O)NC2CCCc3ccccc32)cc1OCC` (configuration not stated), the activation factor came out at 1.1 and the activity change, negative = activation was -9.8% (inactive).

For the compound `O=C(O)[C@H]1CC=C[C@H]2CCN(Cc3ccc(Cl)c(Cl)c3)C(=O)[C@@H]12`, the activation factor is 1.05 and the activity change, negative = activation is -5.25% (inactive).

For `O=C(c1cc(-c2cccs2)on1)N1CCN(C(c2ccccc2)c2ccccc2)CC1`, the activation factor worked out at 0.971 and the activity change, negative = activation was 2.95% (inactive).

For `CCCCSCCCNC(=O)Nc1ccc(C)c(C)c1`, the activation factor turned out to be 1.25 and the activity change, negative = activation is -24.7% (inactive).

With `C#CCOCCOCCOCCNc1nc(N2CCN(C(=O)CCCCCCCCCCNC(=O)[C@H]([C@@H](C)CC)n3cc(CCCCN=C(N)N)nn3)CC2)nc(N2CCN(C(=O)CCCCCCCCCCNC(=O)[C@H](CO)n3cc(CCCCCN)nn3)CC2)n1`, the activation factor worked out at 6.62 and the activity change, negative = activation is -562% (active).

As to `Cc1cc(Cl)cc(C)c1OCC(=O)O`, the activation factor came to 1.06 and the activity change, negative = activation is -5.8% (inactive).

Turning to `CC1=C(C(N)=O)C(c2cccnc2)n2nc(-c3cccc(Cl)c3)nc2N1` (configuration not stated), the activation factor stood at 0.96 and the activity change, negative = activation is 4% (inactive).

Consider `COc1cc(C2Nc3cc(Cl)c(S(N)(=O)=O)cc3S(=O)(=O)N2)ccc1OCc1ccccc1` (configuration not stated), for which the activation factor was determined as 0.84 and the activity change, negative = activation was 16% (inactive).

Consider `S=C(NCc1ccccc1)NC1CCCc2ccccc21` (configuration not stated), for which the activation factor stood at 1.87 and the activity change, negative = activation is -86.8% (inactive).

With `CC(C)(C)OC(=O)N[C@@H](Cc1ccccc1)c1nnc(SCC(=O)O)o1`, the activation factor amounted to 0.956 and the activity change, negative = activation was 4.4% (inactive).

`S=C(Nc1ccc(Cl)c(Cl)c1)NC1CCN(Cc2ccccc2)CC1`: the activation factor was found to be 1.63 and the activity change, negative = activation is -62.7% (inactive).

For `COc1ccc2c(c1)[nH]c1c(=O)n(CCc3cnc[nH]3)cnc12`, the activation factor came to 1.02 and the activity change, negative = activation is -1.9% (inactive).

For `COc1ccccc1-c1nnc(SCCN2CCOCC2)n1-c1ccc(C)cc1`, the activation factor amounted to 0.947 and the activity change, negative = activation was 5.3% (inactive).

As for `O=C(O)Cn1c(SCc2cccc3ccccc23)nc2ccccc21`, the activation factor was found to be 1.09 and the activity change, negative = activation was -9.2% (inactive).

For `COc1ccc(C2=NOC(Cn3nc(-c4ccccc4)cc3C(=O)NCc3cccc(C(F)(F)F)c3)C2)cc1` (configuration not stated), the activation factor was 1.83 and the activity change, negative = activation was -83.5% (inactive).

For the compound `Cc1ccc(NCc2nnc(SCC(N)=O)n2CC2CCCO2)c(C)c1` (configuration not stated), the activation factor turned out to be 1.09 and the activity change, negative = activation was -9.4% (inactive).

As to `C[C@H](CO)N1C[C@H](C)[C@@H](CN(C)C(=O)Nc2ccccc2)Oc2ccc(NC(=O)Nc3ccc4c(c3)OCO4)cc2C1=O`, the activation factor stood at 2.17 and the activity change, negative = activation is -117% (active).

Consider `CC(=O)NC(NC(=S)Nc1ccc(N=Nc2ccccc2C)cc1C)C(Cl)(Cl)Cl` (configuration not stated), for which the activation factor was 0.848 and the activity change, negative = activation was 15.2% (inactive).

Turning to `COc1ccc(OC)c(NC(=O)C2C3CCC(C3=C(C)C)C2C(=O)O)c1` (configuration not stated), the activation factor turned out to be 0.891 and the activity change, negative = activation was 10.9% (inactive).

Take `Cc1ccc(NC(=O)C2CCN(S(=O)(=O)c3ccc4c(c3)NC(=O)C(C)S4)CC2)cc1Cl` (configuration not stated): the activation factor is 1.71 and the activity change, negative = activation is -71.1% (inactive).

For `CC(C)Cc1ccc(CN2CCC(n3nccc3NC(=O)C3CCCC3)CC2)cc1`, the activation factor turned out to be 1.98 and the activity change, negative = activation is -98.2% (active).

For the compound `Cc1cc(C)cc(NC(=O)Nc2ccc(N3CCCCC3)cc2)c1`, the activation factor came out at 1.16 and the activity change, negative = activation is -15.9% (inactive).

`O=C(Nc1nc(-c2ccccc2)cs1)NC1CCCCC1`: the activation factor came out at 1.61 and the activity change, negative = activation is -61.4% (inactive).

On to `O=C(c1cccs1)N1CCCC(c2ccccc2)C1` (configuration not stated), for which the activation factor turned out to be 0.929 and the activity change, negative = activation was 7.1% (inactive).

With `CCOc1ccc(-n2c(SCC(=O)NCc3ccco3)nc3c(c2=O)SCC3)cc1`, the activation factor was determined as 0.865 and the activity change, negative = activation is 13.5% (inactive).

Consider `COC(=O)c1sc2ncn(-n3c(C)ccc3C)c(=O)c2c1C`, for which the activation factor is 1.03 and the activity change, negative = activation is -3.25% (inactive).

Turning to `O=C(Cc1cccs1)Nc1nnc(CCc2ccccc2)s1`, the activation factor came to 1.15 and the activity change, negative = activation was -14.7% (inactive).

For the compound `COc1ccc2cc(C[C@@H]3CC[C@@H](CNC(N)=O)O3)ccc2c1`, the activation factor stood at 0.994 and the activity change, negative = activation is 0.55% (inactive).

As for `O=c1ccc(NS(=O)(=O)c2ccc(Cl)cc2)cn1Cc1ccc(Cl)c(Cl)c1`, the activation factor was determined as 0.948 and the activity change, negative = activation was 5.2% (inactive).

`Cc1cccc(NC(=O)C2CC(=O)n3cnnc3S2)c1` (configuration not stated): the activation factor was determined as 0.843 and the activity change, negative = activation was 15.8% (inactive).

On to `OCCN1CCN(C(=S)c2ccc(Cl)c(Cl)c2)CC1`, for which the activation factor is 0.845 and the activity change, negative = activation is 15.5% (inactive).

For the compound `Cc1c(C(=O)N2CCN(c3ncccn3)CC2)sc2nc3n(c(=O)c12)CCCC3`, the activation factor worked out at 1.11 and the activity change, negative = activation is -11.4% (inactive).

With `C[C@H](CO)N1C[C@H](C)[C@H](CN(C)Cc2ccc(Oc3ccccc3)cc2)Oc2ccc(NC(=O)Nc3cccc4ccccc34)cc2CC1=O`, the activation factor was 2.03 and the activity change, negative = activation is -103% (active).

As for `S=C(NCc1ccc(Cl)cc1Cl)NC1CCCCC1`, the activation factor was determined as 1.93 and the activity change, negative = activation is -93% (active).

In the case of `NC(=O)C1CCN(c2ncnc3c(-c4ccccc4)nsc23)CC1`, the activation factor turned out to be 0.947 and the activity change, negative = activation was 5.35% (inactive).

On to `O=C(c1cccs1)[C@@H]1[C@@H]2C(=O)N(Cc3ccc4c(c3)OCO4)C(=O)[C@@H]2C2c3ccccc3C=CN21` (some centres not stated), for which the activation factor was 0.569 and the activity change, negative = activation is 43.1% (inactive).

On to `CCc1ccc(NC(=O)NC(C)c2ccc3c(c2)OCO3)cc1` (configuration not stated), for which the activation factor came out at 2.66 and the activity change, negative = activation was -166% (active).

`CSCC[C@H](N)C(=O)NC[C@H]1O[C@@H](n2cnc3c(N)ncnc32)[C@H](O)[C@@H]1O`: the activation factor came out at 0.994 and the activity change, negative = activation is 0.55% (inactive).

As for `O=C(NCc1csc2ccccc12)Nc1cc(Cl)cc(Cl)c1`, the activation factor is 2.45 and the activity change, negative = activation was -145% (active).

Turning to `CCCc1c(NC(=O)Nc2ccc(F)cc2)cnn1-c1ccc(Cl)cc1`, the activation factor was found to be 2.42 and the activity change, negative = activation is -142% (active).

Take `COc1ccc(OC)c(NC2=NC3(CCCC3)N=C(N)N2)c1`: the activation factor was 1.22 and the activity change, negative = activation is -21.9% (inactive).

For `Cc1onc(-c2ccccc2)c1CNC(=O)Nc1cccc(Cl)c1`, the activation factor worked out at 2.33 and the activity change, negative = activation was -133% (active).
